# From PubChem BioAssay (NCI)
# Compounds without any hit were thinned out: in the full panel of roughly 83,000, 20% have a hit.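 How to read the values: 0–100, growth inhibition (40 = 60% inhibited); 0, no net growth; -100 to 0, cell death (-40 = 40% of starting cells died; -100 = all dead).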 Values without a mark were called inactive. The source made the active and inactive calls. Rule for the calls: active = growth percent below 10; inactive = the rest.
# Key:
# Experiment in all cases: NCI-60 one-dose screen, 48 h (100 = growth as untreated, 0 = no growth, -100 = all killed)
# Conditions in all cases: 10 µM unless noted
# SR leukemia = test system: SR leukemia
# RPMI-8226 leukemia = test system: RPMI-8226 leukemia
# OVCAR-8 ovarian = test system: OVCAR-8 ovarian
# OVCAR-5 ovarian = test system: OVCAR-5 ovarian
# OVCAR-4 ovarian = test system: OVCAR-4 ovarian
# SK-OV-3 ovarian = test system: SK-OV-3 ovarian
# IGROV1 ovarian = test system: IGROV1 ovarian
# OVCAR-3 ovarian = test system: OVCAR-3 ovarian
# HS 578T breast = test system: HS 578T breast
# NCI/ADR-RES ovarian = test system: NCI/ADR-RES ovarian
# T-47D breast = test system: T-47D breast
# BT-549 breast = test system: BT-549 breast
# MDA-MB-435 melanoma = test system: MDA-MB-435 melanoma
# SW-620 colon = test system: SW-620 colon
# MCF7 breast = test system: MCF7 breast
# HCT-116 colon = test system: HCT-116 colon
# HCC-2998 colon = test system: HCC-2998 colon
# KM12 colon = test system: KM12 colon
SMILES,growth (SR leukemia),growth (RPMI-8226 leukemia),growth (OVCAR-8 ovarian),growth (OVCAR-5 ovarian),growth (OVCAR-4 ovarian),growth (SK-OV-3 ovarian),growth (IGROV1 ovarian),growth (OVCAR-3 ovarian),growth (HS 578T breast),growth (NCI/ADR-RES ovarian),growth (T-47D breast),growth (BT-549 breast),growth (MDA-MB-435 melanoma),growth (SW-620 colon),growth (MCF7 breast),growth (HCT-116 colon),growth (HCC-2998 colon),growth (KM12 colon)
c1ccc(CNc2ccc3nc(CCC4CCCCC4)[nH]c3c2)cc1,80.8%,47.9%,72.3%,63.4%,47.5%,86.8%,53.5%,63.9%,80.9%,61.8%,33.9%,72.2%,81.6%,67.8%,62%,54.6%,45.8%,
COc1cc(OC)cc(C2C(C#N)=C(N)Oc3c2ccc2ccc(O)cc32)c1 (stereo not drawn),12.6%,8.83% (active),18.1%,33.1%,55.6%,42.3%,14.3%,-16% (active),53.2%,-8.97% (active),58.4%,26.2%,4.98% (active),26.1%,7.95% (active),4.25% (active),7.75% (active),
CCN1C(=O)N(CC)C2C1NN=c1s/c(=C\c3ccccc3Br)c(=O)n12 (stereo not drawn),13.6%,15.5%,1.17% (active),28%,49.7%,38.1%,16.9%,2.96% (active),16.1%,7.75% (active),85.5%,16.3%,-15.7% (active),20.3%,13.6%,6.2% (active),10.7%,10.3%
O=C(CN1C(=O)/C(=C/c2ccco2)SC1=S)NCCc1c[nH]c2ccc(F)cc12,111%,97.8%,105%,105%,99.7%,93.7%,104%,110%,95.9%,99.1%,103%,97.4%,104%,107%,97.5%,96.6%,115%,101%
Cn1c(O)c(C(/C=C/c2ccccc2)=Nc2ccccc2N)c(=O)n(C)c1=O,-19.7% (active),58.7%,107%,83.4%,101%,110%,77.4%,105%,110%,96.5%,85.5%,121%,95.5%,106%,99%,56.7%,90%,107%
COC(c1ccc2ccccc2c1)C(C)C(F)F (stereo not drawn),92%,98.8%,99.4%,95.5%,109%,87.5%,100%,114%,116%,107%,90%,95%,96%,106%,109%,87.7%,114%,107%
CC(=O)c1c(Nc2ccc(F)c(F)c2F)[nH]c2c(F)cc(F)cc2c1=O,8.21% (active),-10.6% (active),5.38% (active),12.8%,12.1%,-4.26% (active),16.2%,7.99% (active),4.13% (active),1.67% (active),-14.3% (active),2.13% (active),-14.4% (active),7.98% (active),0.843% (active),3.09% (active),7.96% (active),2.32% (active)
CC(C)CN1CC(C(=O)Nc2ccc3c(c2)-c2ccccc2C3)CC1=O (stereo not drawn),63.4% [50 µM],55% [50 µM],48.5% [50 µM],69.8% [50 µM],71.2% [50 µM],74.6% [50 µM],67.9% [50 µM],75.6% [50 µM],28.8% [50 µM],67.7% [50 µM],61.5% [50 µM],65% [50 µM],90.2% [50 µM],93.3% [50 µM],52.9% [50 µM],64.1% [50 µM],64.4% [50 µM],74% [50 µM]
COc1ccc(C2CC(c3ccc4c(c3)OCO4)=Nc3c(N)ncnc3N2)cc1 (stereo not drawn),86.4%,55.7%,103%,82.9%,102%,103%,104%,151%,103%,92.3%,84.9%,118%,105%,95.9%,90.6%,98.5%,92.4%,100%
CN1CCN(c2ccc3c(c2)nc(NNC(=O)c2cnccn2)c2cccn23)CC1,15%,45.3%,20.9%,49.3%,25%,32.5%,15.6%,13.9%,75.4%,16.9%,37.9%,41.2%,32.6%,34.1%,13.8%,23.1%,47.8%,19.3%
Cc1cccc(NC(=O)CSc2nc3ccc([N+](=O)[O-])cc3[nH]2)c1,96.2%,55.5%,83.6%,99.2%,59.3%,88.2%,87.4%,72.7%,83.4%,74.4%,51.8%,100%,72%,97.9%,86.5%,70%,96.9%,81.9%
Cc1ccc(N=Nc2c(N)nn(-c3ccccc3)c2N)cc1,-16.6% (active),-1.12% (active),41.6%,55.3%,75%,37.2%,48.3%,0.588% (active),36.1%,-5.12% (active),21.5%,-3.98% (active),-52.1% (active),23.2%,7.61% (active),15.6%,46.1%,27.6%
COc1cc(C(=O)/C=C/c2ccc(N3CCN(C)CC3)cc2)cc(OC)c1OC,91.2%,107%,98%,96.5%,101%,100%,94.8%,98.6%,94.3%,95.2%,95.8%,100%,95.5%,88%,96%,104%,101%,99.3%
CC(C)CCC[C@@H](C)C1CCC2C3CCC4=C/C(=N/OCCN(C)C)CC[C@]4(C)C3CC[C@@]21C (stereo partly drawn),62.2%,78.4%,104%,83.9%,88.5%,93.8%,48.9%,89.5%,83.8%,89.6%,87.4%,90.5%,102%,91.1%,91.9%,83.9%,80.8%,87.4%
Fc1ccc2c(c1)c(-c1nc(-c3c[nH]c4ncccc34)cs1)cn2CCCN1CCOCC1,12.1%,36.6%,59.7%,82.3%,56.2%,81.6%,38.6%,59.8%,38.3%,59.2%,38.1%,69.5%,-17.1% (active),24.9%,22%,40.4%,74.3%,22.5%
